Laboratory results taken from PubChem BioAssay.
Activity calls are given as the source filed them.

How the values were obtained:
[1] = tested on: PRMT1 (protein arginine N-methyltransferase 1); experiment: small molecules binding arginine methyltransferase PRMT1 – biochemical, small-molecule microarray, 635 nm fluorescence, primary screen (AID 1088); conditions: higher = more signal;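 further: binding of Prmt1 protein to compounds spotted on small-molecule microarray slides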
[2] = growth effects on S. cerevisiae YJM789 – YJM789 clinical isolate, OD600, 24 h, basal, primary screen (AID 1089); conditions: higher = more signal, called active from +8 up or from −8 down;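 further: growth of clinical yeast isolate S. cerevisiae YJM 789 seeded 1000 cells per well; test concentration not given here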
[3] = S. pombe growth modifiers, basal conditions – strain 972, OD600, 24 h, no modulator, primary screen (AID 1090);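 further: basal condition with compound alone and no growth modifier present; test concentration not given here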; conditions: S. pombe 972 growth, higher = more signal, called active from +8 up or from −8 down
[4] = budding yeast growth modifiers under rapamycin – strain BY4716, OD600, 96 h, primary screen (AID 1091); further: test concentration not given here; conditions: S. cerevisiae BY4716 + rapamycin, higher = more signal, called active from +8 up or from −8 down
[5] = target: Torsin-1A-interacting protein 2 (Homo sapiens) (UniProt Q8NFQ8); experiment: small molecules binding lysate-expressed LULL1 – cell lysate, human LULL1 lysate, 635/667 nm fluorescence, primary screen (AID 1092); conditions: small-molecule microarray, hLULL1 lysate binding, 635 nm fluorescence; higher = more signal;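 further: probe is lysate of COS7 cells overexpressing human LULL1; score merges per-feature 667 nm fluorescence with signal-to-noise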
Chain of Torsin-1A-interacting protein 2 (Homo sapiens) (Q8NFQ8 whole entry, looked up): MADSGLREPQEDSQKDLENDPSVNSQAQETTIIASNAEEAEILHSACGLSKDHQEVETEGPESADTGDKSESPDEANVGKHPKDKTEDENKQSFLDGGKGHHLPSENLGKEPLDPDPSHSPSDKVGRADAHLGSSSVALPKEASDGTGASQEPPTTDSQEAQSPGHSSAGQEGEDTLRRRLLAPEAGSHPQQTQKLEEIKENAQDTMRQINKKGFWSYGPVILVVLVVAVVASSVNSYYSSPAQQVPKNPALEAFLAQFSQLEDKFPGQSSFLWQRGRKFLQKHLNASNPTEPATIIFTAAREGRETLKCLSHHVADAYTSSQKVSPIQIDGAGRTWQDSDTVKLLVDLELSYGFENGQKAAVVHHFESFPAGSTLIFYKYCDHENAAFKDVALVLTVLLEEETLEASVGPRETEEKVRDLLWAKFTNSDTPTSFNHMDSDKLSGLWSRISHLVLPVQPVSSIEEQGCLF

[6] = optical density change of DRC41 E. coli – strain DRC41, OD650, 24 h, E. coli filamentation project, primary screen (AID 1093);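 further: MC1000 strain lacking acrAB efflux and sulA so SOS filamentation is blocked; test concentration not given here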; conditions: E. coli DRC41 growth, higher = more signal, called active from +8 up or from −8 down
[7] = probe aLefty2 binding to arrayed compounds – biochemical, biotinylated probe, 635/667 nm fluorescence, primary screen (AID 1094); conditions: small-molecule microarray, higher = more signal;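 further: score merges spot fluorescence near 667 nm with spot signal-to-noise ratio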
[8] = tested on: Noggin (protein binding on small-molecule microarray); experiment: small molecules binding Noggin protein – biochemical, 635/667 nm fluorescence, primary screen (AID 1095); conditions: 635 nm fluorescence, higher = more signal;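 further: score merges 667 nm feature fluorescence with signal to noise over triplicate slides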
[9] = target: Neurogenic locus notch homolog protein 3 (Homo sapiens) (UniProt Q9UM47); experiment: small molecules binding NOTCH3 protein – biochemical, 635/667 nm fluorescence, primary screen (AID 1096); conditions: small-molecule microarray, 635 nm fluorescence, higher = more signal
Chain of Neurogenic locus notch homolog protein 3 (Homo sapiens) (Q9UM47 whole entry, looked up): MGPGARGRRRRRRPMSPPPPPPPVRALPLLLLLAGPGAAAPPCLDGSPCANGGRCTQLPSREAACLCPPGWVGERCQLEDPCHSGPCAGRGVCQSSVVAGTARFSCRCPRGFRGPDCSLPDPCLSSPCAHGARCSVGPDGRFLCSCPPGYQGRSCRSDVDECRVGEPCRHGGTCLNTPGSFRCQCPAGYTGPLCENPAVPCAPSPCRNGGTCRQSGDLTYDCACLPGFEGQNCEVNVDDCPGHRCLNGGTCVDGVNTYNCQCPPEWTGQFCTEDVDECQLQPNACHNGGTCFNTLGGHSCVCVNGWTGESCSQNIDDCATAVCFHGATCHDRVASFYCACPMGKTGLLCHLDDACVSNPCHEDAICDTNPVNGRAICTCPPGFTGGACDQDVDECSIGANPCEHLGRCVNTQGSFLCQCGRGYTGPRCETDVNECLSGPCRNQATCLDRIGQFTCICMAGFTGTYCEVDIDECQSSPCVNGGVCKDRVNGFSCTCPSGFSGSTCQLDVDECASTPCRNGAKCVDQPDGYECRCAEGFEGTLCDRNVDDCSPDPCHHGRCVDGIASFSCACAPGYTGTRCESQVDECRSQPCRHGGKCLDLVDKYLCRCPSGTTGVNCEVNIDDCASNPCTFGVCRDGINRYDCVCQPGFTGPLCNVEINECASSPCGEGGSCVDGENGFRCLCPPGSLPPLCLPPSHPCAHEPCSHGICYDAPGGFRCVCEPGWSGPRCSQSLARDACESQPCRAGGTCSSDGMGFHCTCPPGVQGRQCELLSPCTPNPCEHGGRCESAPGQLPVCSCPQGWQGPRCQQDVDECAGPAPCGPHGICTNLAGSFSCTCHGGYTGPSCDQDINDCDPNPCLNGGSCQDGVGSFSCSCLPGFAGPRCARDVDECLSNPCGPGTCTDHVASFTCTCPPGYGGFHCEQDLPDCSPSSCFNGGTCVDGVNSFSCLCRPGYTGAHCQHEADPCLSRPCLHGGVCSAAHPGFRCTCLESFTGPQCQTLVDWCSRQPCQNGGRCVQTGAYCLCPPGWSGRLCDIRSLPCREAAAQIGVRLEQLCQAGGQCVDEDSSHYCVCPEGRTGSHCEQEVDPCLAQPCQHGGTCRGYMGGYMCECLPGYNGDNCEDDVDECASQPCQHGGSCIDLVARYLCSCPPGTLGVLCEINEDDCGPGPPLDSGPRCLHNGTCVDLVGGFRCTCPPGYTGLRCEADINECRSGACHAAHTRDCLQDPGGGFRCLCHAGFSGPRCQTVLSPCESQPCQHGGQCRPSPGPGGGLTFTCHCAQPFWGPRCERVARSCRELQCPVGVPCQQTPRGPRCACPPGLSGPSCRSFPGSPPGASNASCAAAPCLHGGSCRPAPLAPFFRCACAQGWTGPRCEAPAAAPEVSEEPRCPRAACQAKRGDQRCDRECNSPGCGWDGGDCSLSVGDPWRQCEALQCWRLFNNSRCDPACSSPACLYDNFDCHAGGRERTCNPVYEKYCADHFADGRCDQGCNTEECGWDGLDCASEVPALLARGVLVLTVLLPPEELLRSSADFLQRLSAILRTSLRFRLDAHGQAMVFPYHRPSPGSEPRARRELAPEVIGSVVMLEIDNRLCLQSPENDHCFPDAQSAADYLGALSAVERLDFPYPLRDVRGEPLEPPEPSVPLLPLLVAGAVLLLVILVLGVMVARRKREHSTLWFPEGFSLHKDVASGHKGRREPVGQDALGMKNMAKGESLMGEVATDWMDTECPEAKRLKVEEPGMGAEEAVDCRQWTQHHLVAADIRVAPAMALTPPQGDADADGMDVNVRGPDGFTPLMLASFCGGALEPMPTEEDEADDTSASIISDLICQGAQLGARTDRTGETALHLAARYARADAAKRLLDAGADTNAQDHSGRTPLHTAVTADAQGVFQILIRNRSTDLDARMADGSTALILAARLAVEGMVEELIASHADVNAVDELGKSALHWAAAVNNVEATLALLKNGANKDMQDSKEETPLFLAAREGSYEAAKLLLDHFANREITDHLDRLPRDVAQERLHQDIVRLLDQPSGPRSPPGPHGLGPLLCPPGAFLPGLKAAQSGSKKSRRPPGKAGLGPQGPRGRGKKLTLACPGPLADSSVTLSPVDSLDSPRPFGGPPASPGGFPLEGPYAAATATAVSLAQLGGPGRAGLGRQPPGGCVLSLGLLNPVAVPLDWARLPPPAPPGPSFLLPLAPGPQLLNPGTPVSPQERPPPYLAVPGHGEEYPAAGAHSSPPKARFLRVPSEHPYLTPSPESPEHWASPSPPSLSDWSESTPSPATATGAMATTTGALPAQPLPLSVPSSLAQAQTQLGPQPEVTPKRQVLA

[10] = probe aEGFR binding to arrayed compounds – biochemical, biotinylated probe, 635/667 nm fluorescence, primary screen (AID 1097); conditions: small-molecule microarray, higher = more signal;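 further: probe is a biotinylated anti-EGFR antibody binding compounds printed on slides; score combines fluorescence near 667 nm and signal to noise of each spot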
[11] = tested on: Plasmodium falciparum Sir2 (PF13_0152, Sir2A); experiment: Plasmodium falciparum Sir2A binding compounds – biochemical, small-molecule microarray, 635 nm fluorescence, primary screen (AID 1098); conditions: fluorescence 635 nm, higher = more signal;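 further: score merges spot fluorescence intensity with its signal-to-noise ratio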
[12] = probe aDKK1 binding to arrayed compounds – biochemical, biotinylated probe, 635/667 nm fluorescence, primary screen (AID 1099); conditions: small-molecule microarray, higher = more signal;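 further: score merges 667nm spot fluorescence with signal to noise across triplicate slides; reference of the scale not given here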
[13] = probe aCHRDL2 binding to arrayed compounds – biochemical, biotinylated probe, 635/667 nm fluorescence, primary screen (AID 1100); conditions: small-molecule microarray, higher = more signal
[14] = change in splice reporter luminescence, either direction, cell-based, HEK293, spliceosome inhibition project, primary screen (AID 1101); conditions: HEK293 splicing luciferase reporter, 24 h, higher = more signal, called active from +8 up or from −8 down;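 further: HEK293 cells carrying a splicing-competent luciferase reporter gene; test concentration not given here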
[15] = target: Fibroblast growth factor 10 (Homo sapiens) (UniProt O15520); experiment: compounds binding fibroblast growth factor 10 – biochemical, small-molecule microarray, 635 nm fluorescence, primary screen (AID 1102); conditions: FGF10 binding, fluorescence 635 nm, higher = more signal
Chain of Fibroblast growth factor 10 (Homo sapiens) (O15520 whole entry, looked up): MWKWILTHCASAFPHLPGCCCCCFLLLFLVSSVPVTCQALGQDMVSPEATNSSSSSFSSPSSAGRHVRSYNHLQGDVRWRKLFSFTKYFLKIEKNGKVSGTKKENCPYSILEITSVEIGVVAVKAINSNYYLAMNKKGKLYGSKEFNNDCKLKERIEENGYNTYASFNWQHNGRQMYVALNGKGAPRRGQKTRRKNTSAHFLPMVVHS

[16] = tested on: glycogen synthase kinase-3 (GSK3A per assay name; protocol says GSK3B); experiment: compounds binding glycogen synthase kinase-3 – biochemical, small-molecule microarray, 635 nm fluorescence, GSK3A, primary screen (AID 1103); conditions: fluorescence 635 nm, higher = more signal; further: the record names both GSK3A and GSK3B
[17] = target: Epidermal growth factor receptor (Homo sapiens) (UniProt P00533); experiment: compounds binding epidermal growth factor receptor – biochemical, small-molecule microarray, 635 nm fluorescence, primary screen (AID 1104); conditions: EGFR binding, higher = more signal;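 further: score merges 667 nm emission intensity with spot signal to noise over triplicate slides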
Chain of Epidermal growth factor receptor (Homo sapiens) (P00533 whole entry, looked up): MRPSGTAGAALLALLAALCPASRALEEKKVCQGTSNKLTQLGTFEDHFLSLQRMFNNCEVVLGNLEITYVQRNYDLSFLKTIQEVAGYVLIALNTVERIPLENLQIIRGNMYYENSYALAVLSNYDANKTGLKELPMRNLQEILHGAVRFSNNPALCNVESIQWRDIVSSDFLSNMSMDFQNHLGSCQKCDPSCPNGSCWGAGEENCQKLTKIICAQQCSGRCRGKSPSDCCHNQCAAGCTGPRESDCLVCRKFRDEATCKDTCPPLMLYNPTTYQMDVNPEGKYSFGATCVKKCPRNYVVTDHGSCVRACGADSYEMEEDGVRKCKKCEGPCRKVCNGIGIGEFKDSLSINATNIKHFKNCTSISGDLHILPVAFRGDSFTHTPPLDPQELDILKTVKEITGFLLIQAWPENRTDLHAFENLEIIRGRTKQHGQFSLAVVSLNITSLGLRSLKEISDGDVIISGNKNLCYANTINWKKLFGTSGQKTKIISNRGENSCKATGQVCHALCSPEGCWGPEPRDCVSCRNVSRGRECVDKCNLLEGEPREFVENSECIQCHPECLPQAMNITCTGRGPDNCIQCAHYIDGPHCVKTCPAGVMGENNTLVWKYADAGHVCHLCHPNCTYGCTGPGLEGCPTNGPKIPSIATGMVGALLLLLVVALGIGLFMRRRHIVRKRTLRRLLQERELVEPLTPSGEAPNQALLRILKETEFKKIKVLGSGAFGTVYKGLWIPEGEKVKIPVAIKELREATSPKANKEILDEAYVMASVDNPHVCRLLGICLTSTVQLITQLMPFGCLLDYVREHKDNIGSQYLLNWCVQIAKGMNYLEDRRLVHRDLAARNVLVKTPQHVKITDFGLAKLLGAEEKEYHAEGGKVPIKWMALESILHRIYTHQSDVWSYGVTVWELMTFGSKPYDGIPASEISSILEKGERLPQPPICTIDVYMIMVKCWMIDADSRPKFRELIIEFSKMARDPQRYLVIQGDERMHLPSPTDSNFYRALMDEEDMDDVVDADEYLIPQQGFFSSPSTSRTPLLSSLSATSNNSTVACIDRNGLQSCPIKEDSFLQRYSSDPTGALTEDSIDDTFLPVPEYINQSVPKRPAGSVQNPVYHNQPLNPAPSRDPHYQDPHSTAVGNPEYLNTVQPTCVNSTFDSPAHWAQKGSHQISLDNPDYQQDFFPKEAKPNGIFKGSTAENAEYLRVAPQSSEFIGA

[18] = target: Follistatin-related protein 3 (Homo sapiens) (UniProt O95633); experiment: compounds binding follistatin-related protein 3 – biochemical, small-molecule microarray, 635 nm fluorescence, primary screen (AID 1105); conditions: FSTL3 binding, higher = more signal;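 further: score merges emission near 667 nm and signal to noise per printed spot across three slides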
Chain of Follistatin-related protein 3 (Homo sapiens) (O95633 whole entry, looked up): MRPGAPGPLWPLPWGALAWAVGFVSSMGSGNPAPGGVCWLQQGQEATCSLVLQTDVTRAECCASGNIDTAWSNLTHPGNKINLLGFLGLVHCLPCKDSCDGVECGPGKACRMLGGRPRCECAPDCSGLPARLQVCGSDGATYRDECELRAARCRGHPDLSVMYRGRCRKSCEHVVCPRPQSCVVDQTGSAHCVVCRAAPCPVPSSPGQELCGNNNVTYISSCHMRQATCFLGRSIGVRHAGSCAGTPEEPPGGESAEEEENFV

[19] = target: Dickkopf-related protein 1 (Homo sapiens) (UniProt O94907); experiment: small molecules binding DKK1 protein – biochemical, small-molecule microarray, 635 nm fluorescence scan, primary screen (AID 1106); conditions: higher = more signal;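 further: score merges emission near 667 nm with signal to noise over three replicate slides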
Chain of Dickkopf-related protein 1 (Homo sapiens) (O94907 whole entry, looked up): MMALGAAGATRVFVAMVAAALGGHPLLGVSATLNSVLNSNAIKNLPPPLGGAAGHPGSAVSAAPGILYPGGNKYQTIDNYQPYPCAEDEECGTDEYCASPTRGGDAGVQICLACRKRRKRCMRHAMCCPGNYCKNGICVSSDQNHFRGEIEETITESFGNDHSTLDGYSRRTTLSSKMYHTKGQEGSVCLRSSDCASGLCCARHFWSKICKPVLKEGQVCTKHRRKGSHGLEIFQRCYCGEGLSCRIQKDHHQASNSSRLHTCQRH

[20] = tested on: Inhibin beta A chain (activin A); experiment: small molecules binding activin A – biochemical, small-molecule microarray, 635 nm fluorescence scan, primary screen (AID 1107); conditions: INHBA, higher = more signal;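 further: mouse activin A protein probed at 4.33 µg/mL on printed slides; score merges bound-protein fluorescence near 667 nm with spot signal-to-noise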

SMILES	composite z-score [1]	z-score [2]	z-score [3]	z-score [4]	composite z-score [5]	z-score [6]	composite z-score [7]	composite z-score [8]	composite z-score [9]	composite z-score [10]	composite z-score [11]	composite z-score [12]	composite z-score [13]	z-score [14]	composite z-score [15]	composite z-score [16]	composite z-score [17]	composite z-score [18]	composite z-score [19]	composite z-score [20]
CN1C(=O)C2C=CC(C(O)c3cc(C(F)(F)F)cc(C(F)(F)F)c3)N(NC(=O)OC(C)(C)C)C2C1=O (stereo not given)	1.56	-0.403 (inactive)	-0.983 (inactive)	-0.314 (inactive)	3.61	-0.0262 (inactive)	0.322	0.421	0.995	0.0169	0.733	0.781	1.05	-0.149 (inactive)	0.959	1.3	0.497	1.32	-0.868	0.279
COc1ccc([Si](C)(C)[C@@H]2[C@@H](CC(=O)N3Cc4ccccc4C[C@H]3CO)O[C@]3(C(=O)N(c4ccccc4)c4ccccc43)[C@H]2C)cc1	1.41	1.18 (inactive)	1.4 (inactive)	2.93 (inactive)	1.88	0.774 (inactive)	0.541	1.71	1.05	0.13	2.04	0.713	0.449	-0.0709 (inactive)	1.09	1.26	0.799	1.37	1.1	0.816
[N-]=[N+]=NCc1ccccc1[C@@H]1OC(c2ccc(OCCCO)cc2)=N[C@]1(Cc1ccccc1N=[N+]=[N-])C(=O)N1CCCCC1	1.38	-0.0524 (inactive)	-1.17 (inactive)	2.24 (inactive)	3.18	0.379 (inactive)	0.0216	0.345	0.921	0.706	0.785	0.561	0.321	0.327 (inactive)	0.548	0.363	0.435	0.491	-0.221	1.29
C=CCC(OC(C)=O)[C@@H]1[C@@H](N(Cc2ccc(-c3cccc(C(F)(F)F)c3)o2)C(=O)c2cccc3ccccc23)c2cc(OCCCO)ccc2N1C(=O)Cc1ccc(OC)cc1 (stereo not given in full)	0.224	0.504 (inactive)	-0.117 (inactive)	-0.296 (inactive)	0.648	0.776 (inactive)	0.0054	0.266	0.263	-0.133	0.727	-0.291	0.107	-0.57 (inactive)	0.0525	-1.13	-0.198	0.495	-0.141	1.08
C=CCNC(=O)[C@H]1[C@@H]2C(=O)O[C@@H](c3ccccc3)[C@@H](c3ccccc3)N2[C@@H](c2ccc(OCCO)cc2)[C@]12C(=O)N(C(=O)OCCOC)c1ccc(C#Cc3ccc(OC)cc3)cc12	1.41	1.2 (inactive)	0.927 (inactive)	6.91 (inactive)	2.47	2.63 (inactive)	-0.0154	1.04	1.09	-0.0164	1.28	0.195	-0.0801	-0.957 (inactive)	0.866	1.28	0.639	0.749	0.189	0.768
COc1ccc(C#Cc2ccc3c(c2)[C@]2(C(=O)N3)[C@H](C(=O)N3CCCCCCC3)[C@H]3C(=O)O[C@H](c4ccccc4)[C@H](c4ccccc4)N3[C@@H]2c2ccc(O)cc2)cc1	1.56	-0.0118 (inactive)	0.0345 (inactive)	0.595 (inactive)	3.12	0.209 (inactive)	1	0.719	1.1	0.426	1.57	1.36	0.696	-0.547 (inactive)	0.684	1.16	0.427	1.2	0.608	0.85
CC(=O)NCCCC[C@@H]1NC(=O)[C@H]2C[C@@H](C(=O)NCCCCCNC(=O)CS)[C@@H](c3cccc(OCCO)c3)N2C1=O	0.896	0.778 (inactive)	0.0625 (inactive)	0.0709 (inactive)	3.18	-0.418 (inactive)	-0.184	0.52	0.059	-0.104	1.52	-0.136	0.441	-0.293 (inactive)	0.349	0.552	0.39	0.397	0.607	0.469
CC(C)[C@H]1NC(=O)[C@@]23C(=O)N[C@@H](Cc4ccccc4)C2[C@H](C)[C@@]2(C)O[C@H]2C3/C=C/C/C=C\CNC(=O)[C@H](Cc2ccccc2)NC1=O (stereo not given in full)	1.53	-0.155 (inactive)	-0.228 (inactive)	0.246 (inactive)	2.68	0.317 (inactive)	-0.052	0.877	1.08	0.0354	0.205	-0.38	-0.481	0.0723 (inactive)	1.37	1.08	0.512	1.44	0.336	1.12
C=CCC(OC(C)=O)[C@@H]1[C@@H](N(Cc2cc3ccccc3o2)C(=O)c2ccc(-c3ccccc3)cc2)c2cc(OCCCO)ccc2N1C(=O)Cc1ccc(OC)cc1 (stereo not given in full)	-0.826	0.21 (inactive)	0.443 (inactive)	0.945 (inactive)	-0.299	-1.02 (inactive)	-0.0766	0.18	-0.364	-0.0353	0.104	-0.102	0.0935	-0.762 (inactive)	0.247	-0.744	0.0306	0.307	0.063	0.774
O=C1O[C@H](c2ccccc2)[C@H](c2ccccc2)N2[C@H]1[C@@H](C(=O)Nc1nc3ccccc3s1)[C@]1(C(=O)Nc3ccc(C#CC4=CCCCC4)cc31)[C@H]2c1ccc(O)cc1	1.55	0.556 (inactive)	0.589 (inactive)	0.401 (inactive)	2.88	1.97 (inactive)	-0.12	1.1	1.06	-0.0679	1.52	-0.0399	0.115	-1.31 (inactive)	0.588	1.22	0.308	0.842	0.188	0.533
